{"source": "ChEMBL document CHEMBL3988442", "about": "“University of Dundee, Small-Polar-MMV Screening Library” (2021)", "note": "About 900 (1.7%) of roughly 53,000 compounds showed an effect of 50% or more. For the sample, strong results were picked, then their nearest neighbours and some compounds at random."}
{"system": "Mycobacterium tuberculosis", "assay": "Cornell - Phenotypic assay to identify agents that inhibit growth of Mycobacterium tuberculosis", "assay_type": "functional", "design": "scale not given: direction of the effect not stated beside the values", "settings": "10 mM as filed; unlikely as a test dose", "units": {"Percent Effect": "%"}}
{"smiles": "O[C@@H]1C[C@H]2CN(Cc3ccccc3)[C@H](Cc3ccccc3)CN2C1", "Percent Effect": 7.945}
{"smiles": "COCCN1C(=O)CC(N2CCN(c3ccc(OC)cc3)CC2)C1=O", "note": "(configuration not stated)", "Percent Effect": 55.38}
{"smiles": "CN(C)c1cccc(CNC(=O)Nc2ccc3[nH]nnc3c2)n1", "Percent Effect": 45.79}
{"smiles": "Fc1ccccc1CN1CCCN(c2ccc3cc[nH]c3n2)CC1", "Percent Effect": 55.73}
{"smiles": "CC(C)CC(=O)N1CC(=O)N(Cc2ccco2)CC(O)C1", "note": "(configuration not stated)", "Percent Effect": -16.35}
{"smiles": "CC1Cc2ccccc2N1Cc1occc1C(=O)O", "note": "(configuration not stated)", "Percent Effect": -3.286}
{"smiles": "COCC1CN(Cc2ccc(F)cc2)Cc2nn(C)cc21.O=C(O)C(F)(F)F", "note": "(configuration not stated)", "Percent Effect": 21.43}
{"smiles": "Cc1ccccc1CN(C)CC(O)COCc1ccccc1Cl", "note": "(configuration not stated)", "Percent Effect": -1.891}
{"smiles": "CC1CCCN(C(=O)c2ccc(-c3ccco3)o2)C1", "note": "(configuration not stated)", "Percent Effect": 79.8}
{"smiles": "COc1ccc(C(=O)N2CC(=O)N(C3CCC3)CC(O)C2)cc1OC", "note": "(configuration not stated)", "Percent Effect": -13.29}
{"smiles": "N#Cc1nc(COc2ccc3c(c2)OCO3)oc1N1CCCC1", "Percent Effect": 60.43}
{"smiles": "CCCN(CCn1c(=O)oc2ccccc21)CC1CC1", "Percent Effect": 69.63}
{"smiles": "CN1CCOC(CNCc2coc(-c3cccc(Cl)c3)n2)C1", "note": "(configuration not stated)", "Percent Effect": 12.33}
{"smiles": "COCC(=O)N1C[C@@H](c2cccc(F)c2)[C@H]2[C@H]1CCCCCN2C(C)=O", "Percent Effect": -30.92}
{"smiles": "Oc1ccc(Cl)cc1CNCc1ccccc1Cl", "Percent Effect": 26.21}
{"smiles": "CSCCC(NC(N)=O)C(=O)NCc1c(C)nn(-c2ccccc2)c1C", "note": "(configuration not stated)", "Percent Effect": -4.034}
{"smiles": "COCCNc1nc(-n2nc(C)cc2C)nc2sc3c(c12)CCCC3", "Percent Effect": -12.48}
{"smiles": "CC(NC(=O)c1cc(-c2cccc(Cl)c2)no1)C(=O)N(C)C", "note": "(configuration not stated)", "Percent Effect": 9.545}
{"smiles": "COc1cc(C(=O)N2CC3(CCNCC3)c3cc(Cl)ccc32)ccn1.O=C(O)C(F)(F)F.O=C(O)C(F)(F)F", "Percent Effect": 15.78}
{"smiles": "Cc1cc(F)ccc1N1CCCC(NC2CCSCC2)C1=O", "note": "(configuration not stated)", "Percent Effect": -0.6719}
{"smiles": "Cc1cc(NC(=O)c2nc(N3CCCC3)ncc2Cl)nc(C(C)C)n1", "Percent Effect": 24.2}
{"smiles": "CC(C)N1CCCC(c2cc(C(F)(F)F)nc3nccn23)C1", "note": "(configuration not stated)", "Percent Effect": 55.76}
{"smiles": "C=Cn1ncc(CN2C[C@@H]3CCCN3C[C@@H]2CCSC)c1C", "Percent Effect": -11.11}
{"smiles": "Cl.Fc1cccc(F)c1Cn1c(C2CCCNC2)cc2cccnc21", "note": "(configuration not stated)", "Percent Effect": 30.15}
{"smiles": "COc1ccc2c(ccn2CC(=O)N2CCCC2Cn2cccn2)c1", "note": "(configuration not stated)", "Percent Effect": 24.26}
{"smiles": "Cc1nn(C)c2nc(N(C)CCN(C)C3CCCC3)sc12", "Percent Effect": 37.55}
{"smiles": "CC(C)c1nc(C2CCCN2CCc2ccncc2)no1", "note": "(configuration not stated)", "Percent Effect": -12.21}
